Test [1] in a line: compounds binding Alexa647 anti-His antibody – biochemical, small-molecule microarray, 635 nm fluorescence, artefact control for SMM control protein annotation, primary screen (AID 1128).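 Also: score merges feature fluorescence with signal-to-noise for each printed compound spot.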 The following applies: higher = more signal.
Test [2] concerns Human papillomavirus type 1a E7 protein (residues 1-88). The test is described as follows: HPV1a E7 small-molecule binders, primary screen, biochemical, small-molecule microarray, residues 1-88, 635 nm (AID 1129). The note with it: small-molecule microarray binding, fluorescence 635 nm; higher = more signal.
The target of test [3] is Focal adhesion kinase 1 (Homo sapiens) (UniProt Q05397). The test is described as follows: PTK2 protein binding on printed compound slides – biochemical, small-molecule microarray, 635/667 nm fluorescence, BSA, DTT, primary screen (AID 1130).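 Also: composite of spot emission at 667 nm and signal to noise over triplicate slides.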 The note with it: 635 nm fluorescence, higher = more signal.
Test [4] relates to Fibrinogen (Alexa647-labelled). The test is described as follows: Alexa647-fibrinogen binding to printed small molecules – biochemical, small-molecule microarray, 635/667 nm fluorescence, artefact control for SMM control-protein annotation, profiling panel (AID 1131).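 Also: z-score merges 667 nm fluorescence with per-spot signal-to-noise over triplicate slides.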 The note with it: fibrinogen-A647 binding fluorescence, higher = more signal.
Test [5] concerns the target Follistatin (Homo sapiens) (UniProt P19883). The test is described as follows: FST protein binding to printed compounds – biochemical, small-molecule microarray, 635/667 nm fluorescence, primary screen (AID 1132). The note with it: 635 nm fluorescence, higher = more signal.
Test [6] deals with Fibroblast growth factor 2 (Homo sapiens) (UniProt P09038). Put plainly: basic fibroblast growth factor binding to printed compounds – biochemical, small-molecule microarray, 635/667 nm fluorescence, primary screen (AID 1133). The note with it: FGF2, fluorescence 635/667, higher = more signal.
Test [7] in a line: JC-1 mitochondrial potential readout, lung cancer cells – cell-based, A549, JC-1 fluorescence, basal, 24 h, 100 nL, profiling panel (AID 1138).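 Also: A549 lung adenocarcinoma cells under basal conditions with no added stimulus; test concentration not given here.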 The following applies: higher = more signal.
Another test deals with Lefty1. Put plainly: Lefty1 protein binding to printed compounds – biochemical, small-molecule microarray, 635/667 nm fluorescence, primary screen (AID 1139). The following applies: fluorescence 635/667, higher = more signal.
In test [8] the test system is wheat germ agglutinin (Triticum aestivum), Alexa647-labelled. The test is described as follows: Alexa647-WGA lectin binding to printed small molecules – biochemical, small-molecule microarray, 635/667 nm fluorescence, artefact control for SMM control-protein annotation, profiling panel (AID 1140).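 Also: score merges 667 nm feature emission with signal to noise over triplicate slides.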 The note with it: WGA-A647 binding, 635 nm fluorescence, higher = more signal.

For test [9], the target named is Luciferin 4-monooxygenase (Photinus pyralis) (UniProt P08659). The test is described as follows: inhibition of purified Photinus pyralis luciferase – biochemical, luminescence, purified enzyme, 2006 set, primary screen (AID 1141).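 Also: cell-free assay with purified firefly luciferase at 100 ng per well in PBS; test concentration not given here.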 The note with it: purified firefly luciferase, SteadyGlo luminescence, 30 min; higher = more signal, called active from +8 up or from −8 down.

Test [10] has as its system Wnt5a (protein binding on small-molecule microarray). Put plainly: small molecules binding Wnt5a protein – biophysical, small-molecule microarray, 635/667 nm fluorescence, primary screen (AID 1142).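 Also: fluorescence read at 667 nm with signal to noise per printed feature.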 The note with it: 635 nm fluorescence, higher = more signal.
Test [11] in a line: ATP-based viability of Huh7 replicon cells – cell-based, CellTiter-Glo luminescence, basal, 48 h, cytotoxicity control for HCV replication inhibitor project, primary screen (AID 1143).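 Also: Huh7 hepatoma cells carrying a hepatitis C replication reporter with no stimulus; test concentration not given here.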 The following applies: higher = more signal, called active from +8 up or from −8 down.
A short description of test [12]: Pseudomonas biofilm growth suppression – PAO1 strain, BacTiter-Glo luminescence, LB-PBS, primary screen (AID 1144). The following applies: P. aeruginosa PAO1 biofilm, 12 h, higher = more signal.
Test [13] can be described thus: basal CRE-LacZ reporter activity in PC12 – cell-based, unstimulated, primary screen (AID 1145). The following applies: no forskolin, luminescence, 4.5 h, higher = more signal, called active from +8 up or from −8 down.
Test [14] can be described thus: forskolin-driven CRE-LacZ activity in PC12 – cell-based, CRE-LacZ reporter, forskolin-stimulated, primary screen (AID 1146).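 Also: PC12 cells with 6xCRE LacZ reporter stimulated by forskolin 10 µM; beta-galactosidase reporter signal reflecting CREB driven transcription.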 The note with it: luminescence, 4.5 h, higher = more signal, called active from +8 up or from −8 down.
Test [15] addresses Streptavidin (Streptomyces avidinii) (UniProt P22629). Put plainly: compounds binding control protein streptavidin – biophysical, small-molecule microarray, 635/667 nm fluorescence, artefact control for SMM compound annotation, primary screen (AID 1147).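 Also: signal reflects streptavidin binding to arrayed compounds as a control protein.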 The note with it: higher = more signal.
A short description of test [16]: probe aInhba binding on compound microarray – biochemical, small-molecule microarray, 635/667 nm fluorescence, primary screen (AID 1148).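 Also: score merges 667nm spot fluorescence with signal-to-noise for antibody binding to printed compounds.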 The note with it: higher = more signal.
Test [17] has as its target Torsin-1A (Homo sapiens) (UniProt O14656). Put plainly: TOR1A wild-type binding on microarray – cell lysate, small-molecule microarray, lysate, 635/667 nm, primary screen (AID 1149). The following applies: COS7 hTOR1A-WT lysate, 635 nm fluorescence, higher = more signal.
Test [18] has the same target. The test is described as follows: torsin A mutant lysate binding on microarrays – cell lysate, small-molecule microarray, COS7 lysate, 635/667 nm fluorescence, primary screen (AID 1150).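 Also: score pools 667 nm emission and signal to noise measuring lysate protein binding.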 The following applies: COS7 hTOR1A mutant lysate, 635 nm fluorescence, higher = more signal.
Test [19] relates to Sonic hedgehog protein (Shh). Put plainly: Sonic hedgehog microarray binding compounds – biochemical, small-molecule microarray, 635/667 nm fluorescence, primary screen (AID 1151).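 Also: Shh protein binding to compounds spotted on small-molecule microarray slides; score combines spot fluorescence intensity with signal-to-noise across triplicate slides.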 The following applies: 635 nm fluorescence, higher = more signal.

Active and inactive are the calls of the source. Unless noted, no rule for the calls is given here.

Sequence of Streptavidin (Streptomyces avidinii) (P22629 whole entry, looked up): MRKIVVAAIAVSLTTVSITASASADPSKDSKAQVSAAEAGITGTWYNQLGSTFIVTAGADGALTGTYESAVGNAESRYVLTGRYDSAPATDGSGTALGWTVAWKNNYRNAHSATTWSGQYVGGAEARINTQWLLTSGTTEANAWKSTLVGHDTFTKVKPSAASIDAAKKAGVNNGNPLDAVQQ
Sequence of Torsin-1A (Homo sapiens) (O14656 whole entry, looked up): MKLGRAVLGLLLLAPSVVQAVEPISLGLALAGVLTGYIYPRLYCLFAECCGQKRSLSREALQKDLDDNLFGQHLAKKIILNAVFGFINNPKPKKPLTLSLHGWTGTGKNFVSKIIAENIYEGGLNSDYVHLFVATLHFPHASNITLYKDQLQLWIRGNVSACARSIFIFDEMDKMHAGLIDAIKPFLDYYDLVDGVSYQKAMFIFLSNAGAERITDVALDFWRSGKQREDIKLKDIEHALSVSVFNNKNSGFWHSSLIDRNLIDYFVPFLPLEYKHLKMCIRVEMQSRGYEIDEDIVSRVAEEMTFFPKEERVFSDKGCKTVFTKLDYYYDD
Sequence of Luciferin 4-monooxygenase (Photinus pyralis) (P08659 whole entry, looked up): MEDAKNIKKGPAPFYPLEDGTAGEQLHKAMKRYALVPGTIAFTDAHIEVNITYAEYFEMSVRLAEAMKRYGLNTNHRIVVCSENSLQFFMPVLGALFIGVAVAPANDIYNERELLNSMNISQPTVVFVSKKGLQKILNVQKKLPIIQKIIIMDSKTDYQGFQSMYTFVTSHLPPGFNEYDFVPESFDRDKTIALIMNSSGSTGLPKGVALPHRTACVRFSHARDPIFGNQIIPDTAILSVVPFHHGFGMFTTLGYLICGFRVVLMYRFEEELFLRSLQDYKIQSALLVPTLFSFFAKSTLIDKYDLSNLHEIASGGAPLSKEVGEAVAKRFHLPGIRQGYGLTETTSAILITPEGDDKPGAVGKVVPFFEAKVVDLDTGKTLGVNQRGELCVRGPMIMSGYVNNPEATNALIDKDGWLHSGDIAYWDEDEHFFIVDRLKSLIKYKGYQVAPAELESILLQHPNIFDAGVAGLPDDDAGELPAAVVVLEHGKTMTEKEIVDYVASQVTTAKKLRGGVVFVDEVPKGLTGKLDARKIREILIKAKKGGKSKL
Sequence of Follistatin (Homo sapiens) (P19883 whole entry, looked up): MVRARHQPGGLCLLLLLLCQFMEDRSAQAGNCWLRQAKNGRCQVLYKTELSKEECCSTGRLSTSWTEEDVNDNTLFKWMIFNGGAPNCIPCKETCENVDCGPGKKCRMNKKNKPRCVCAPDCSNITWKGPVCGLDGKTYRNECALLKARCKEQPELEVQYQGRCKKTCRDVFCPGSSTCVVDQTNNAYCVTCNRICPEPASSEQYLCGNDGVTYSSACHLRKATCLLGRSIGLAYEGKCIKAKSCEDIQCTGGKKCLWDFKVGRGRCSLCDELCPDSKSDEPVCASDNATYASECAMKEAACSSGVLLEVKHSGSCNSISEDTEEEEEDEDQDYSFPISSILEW
Sequence of Fibroblast growth factor 2 (Homo sapiens) (P09038 whole entry, looked up): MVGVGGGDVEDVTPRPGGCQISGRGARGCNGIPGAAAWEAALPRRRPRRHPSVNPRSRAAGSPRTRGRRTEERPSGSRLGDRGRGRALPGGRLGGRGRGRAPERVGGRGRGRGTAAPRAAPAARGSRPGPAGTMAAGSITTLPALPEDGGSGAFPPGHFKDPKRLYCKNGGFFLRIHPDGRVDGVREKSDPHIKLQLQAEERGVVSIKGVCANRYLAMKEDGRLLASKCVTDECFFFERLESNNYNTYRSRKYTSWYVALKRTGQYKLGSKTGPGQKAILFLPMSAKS
Sequence of Focal adhesion kinase 1 (Homo sapiens) (Q05397 whole entry, looked up): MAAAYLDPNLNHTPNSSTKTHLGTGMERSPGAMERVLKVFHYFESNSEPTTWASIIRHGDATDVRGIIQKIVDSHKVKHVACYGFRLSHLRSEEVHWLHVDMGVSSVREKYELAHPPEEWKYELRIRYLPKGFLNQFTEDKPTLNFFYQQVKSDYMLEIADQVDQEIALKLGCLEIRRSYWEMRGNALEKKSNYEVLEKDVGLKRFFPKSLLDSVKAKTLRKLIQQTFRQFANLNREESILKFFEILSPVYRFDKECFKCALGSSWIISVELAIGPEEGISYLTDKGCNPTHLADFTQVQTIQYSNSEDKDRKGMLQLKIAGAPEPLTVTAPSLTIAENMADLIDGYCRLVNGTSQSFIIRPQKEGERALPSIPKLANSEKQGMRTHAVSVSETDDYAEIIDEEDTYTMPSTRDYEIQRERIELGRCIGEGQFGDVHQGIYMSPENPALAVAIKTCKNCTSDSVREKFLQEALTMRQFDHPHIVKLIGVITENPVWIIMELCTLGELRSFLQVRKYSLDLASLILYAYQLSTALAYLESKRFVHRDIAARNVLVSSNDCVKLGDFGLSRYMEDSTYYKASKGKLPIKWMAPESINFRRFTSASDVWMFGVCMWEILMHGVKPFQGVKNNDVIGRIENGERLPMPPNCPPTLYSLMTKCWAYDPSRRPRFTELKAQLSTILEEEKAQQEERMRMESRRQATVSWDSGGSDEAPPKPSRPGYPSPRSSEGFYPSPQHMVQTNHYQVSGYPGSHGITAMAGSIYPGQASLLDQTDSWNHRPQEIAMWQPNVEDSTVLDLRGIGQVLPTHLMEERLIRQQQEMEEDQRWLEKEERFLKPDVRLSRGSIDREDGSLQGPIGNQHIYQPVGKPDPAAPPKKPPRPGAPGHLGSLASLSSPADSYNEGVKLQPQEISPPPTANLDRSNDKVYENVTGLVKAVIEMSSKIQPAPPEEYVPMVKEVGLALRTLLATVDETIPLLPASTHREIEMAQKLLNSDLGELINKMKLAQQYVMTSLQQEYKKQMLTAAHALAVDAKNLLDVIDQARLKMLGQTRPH

In the case of `CN(C)C(=O)[C@]1(CCC(=O)OC(C)(C)C)N=C(c2ccc(OCCCO)cc2)O[C@@H]1c1ccccc1`, the composite z-score in test [1] turned out to be 2.57; in test [2] it was 1.27; in [3] it was 0.712; in test [4], 0.97; in [5] it was 0.562; in [6] it was 0.399. Also, the composite z-score was -0.781 in the test with Lefty1; 0.448 in [8]; 0.677 in [10]; -0.092 in test [15]; -0.0791 in test [16]; 0.69 in the test with Torsin-1A (Homo sapiens) [17]. The results for the composite z-score (with Torsin-1A (Homo sapiens) [18]; in [19]) were 2.2 and -0.857, respectively. The z-score in test [7] was 1.58; in test [9], -1.41 (inactive); in [11], 0.325 (inactive); in [12], 1.02 (inactive); in test [13] it was 0.493 (inactive); in [14] it was 0.524 (inactive).
Regarding `COC(=O)C(CC#Cc1ccc2c(c1)[C@]1(C(=O)N2)[C@H](C(=O)O)[C@H]2C(=O)O[C@H](c3ccccc3)[C@H](c3ccccc3)N2[C@@H]1c1ccccc1OCCO)C(=O)OC`, the composite z-score worked out at 2.8 in test [1]; 1.24 in test [2]; 0.712 in test [3]; 0.95 in [4]; 1.18 in test [5]; 0.838 in [6]. In addition, the composite z-score amounted to 0.976 in the test with Lefty1; 1.18 in test [8]; 0.193 in test [10]; 0.678 in test [15]; 0.36 in [16]; 1.04 with Torsin-1A (Homo sapiens) [17]. Moreover, the values for the composite z-score (with Torsin-1A (Homo sapiens) [18]; in test [19]) were 0.829 and 1.41, respectively. The z-score in test [7] was -1.01; in [9] it was -3.09 (inactive); in test [11], -1.66 (inactive); in test [12], -0.292 (inactive); in test [13], 0.899 (inactive); in test [14], 2.92 (inactive).
With `CN(C)CCCNC(=O)[C@@H]1c2ccccc2C(=O)N(CC23CC4CC(CC(C4)C2)C3)[C@H]1c1ccc(CO)cc1`, the composite z-score in test [1] came out at 2.44; in test [2], 1.27; in test [3] it was 0.0169; in [4], 0.954; in test [5], 1.21; in [6], 0.788. In addition, the composite z-score with Lefty1 was determined as 1.26; in [8] it was 0.665; in test [10], 0.528; in [15] it was 1.12; in [16], 0.016; with Torsin-1A (Homo sapiens) [17], 0.954. For the same compound, the composite z-score turned out to be 0.808 with Torsin-1A (Homo sapiens) [18] and 1.5 in [19]. In addition, the z-score was 1.36 in test [7]; 0.717 (inactive) in test [9]; -4.72 (inactive) in test [11]; -0.465 (inactive) in test [12]; -0.322 (inactive) in test [13]; -0.0221 (inactive) in [14].
`O=C1NC(=O)C2C1C=CC(C(O)c1cc(C(F)(F)F)cc(C(F)(F)F)c1)N2Nc1ccc(Cl)cc1Cl` (stereo not given): the composite z-score is 0.864 in [1]; 1.05 in [2]; 0.46 in test [3]; -0.607 in [4]; 0.109 in [5]; -0.544 in test [6]. In addition, the composite z-score is -1.03 in the test with Lefty1; 0.802 in [8]; 0.465 in test [10]; 0.416 in test [15]; 0.069 in test [16]; -0.371 in the test with Torsin-1A (Homo sapiens) [17]. In addition, the composite z-score with Torsin-1A (Homo sapiens) [18] was 0.357; in test [19], -0.384. Further, the z-score in [7] is -0.836; in test [9], 0.172 (inactive); in test [11], -1.32 (inactive); in test [12], -0.673 (inactive); in test [13], -0.329 (inactive); in test [14] it was 0.78 (inactive).
As to `COc1ccc(NN2C(C(O)c3ccco3)C=CC3C(=O)N(C4CCCCC4)C(=O)C32)cc1` (stereo not given), the composite z-score came out at 1.04 in test [1]; 1.22 in test [2]; 0.653 in [3]; 0.936 in test [4]; 1.25 in [5]; 0.484 in [6]. The composite z-score in the test on Lefty1 turned out to be 0.655; in [8], 1.19; in test [10] it was 0.495; in test [15], 0.965; in test [16], 0.0471; in the test with Torsin-1A (Homo sapiens) [17], 0.95. Further, the composite z-score in the test with Torsin-1A (Homo sapiens) [18] worked out at 1.1; in test [19] it was 1.28. Moreover, the z-score was 0.265 in [7]; -0.358 (inactive) in [9]; -0.829 (inactive) in [11]; -0.522 (inactive) in test [12]; 0.323 (inactive) in test [13]; 0.565 (inactive) in test [14].

Values taken from PubChem BioAssay.
